Here are results for 10 compounds from PubChem BioAssay (NCATS).

“And” between values parts separate entries of the source, which are not always exact repeats. Identical values can stand only once. Results filed as inconclusive are left out. The source made the active and inactive calls. Calls follow the shape of the dose curve; as a rule, active = well fitted curve in the direction sought with a large enough effect; inconclusive = small, poorly fitted or top-dose-only effect, or another doubt; inactive = no such curve, though single readings can be large; an effect the other way counts as inactive or inconclusive. Residues, ends and D or L forms follow the SMILES beside them. *: point of attachment. Cbz = O=C(OCc1ccccc1)*

Test [1] is described as follows: qHTS Screen of the MIPE 4.0 Collection Against Ewings Sarcoma (TC32) (AID 1259256). Also: nearly all actives have a fitted effect of over 45% in size. The method in brief:
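Dose series incubated 48 h with cells in RPMI plus 5% FBS, glutamine and penicillin/streptomycin; cell viability then quantified via CellTiter-Glo.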

A short description of test [2]: P-glycoprotein substrates identified in KB-8-5-11 adenocarcinoma cell line, qHTS therapeutic library screen (AID 1346987). Also: nearly all actives have a fitted effect of over 65% in size. The method in brief:
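P-gp-mediated resistance screen: KB-8-5-11 cells treated 72 h with compounds in dose-response. CellTiter-Glo viability.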

Test [3] is described as follows: qHTS of pediatric cancer cell lines to identify multiple opportunities for drug repurposing: Primary screen for SJ-GBM2 cells (AID 1347091). The method in brief:
(§1)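 Viability measured as metabolically active cells via CellTiter-Glo luminescence following 48 hours of compound exposure, 11-point dilutions in confirmatory testing. 500-1,000 cells/well plated 5 hours before dosing; controls were DMSO and 2.3 µM bortezomib.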

Test [4] in a line: qHTS of pediatric cancer cell lines to identify multiple opportunities for drug repurposing: Primary screen for A673 cells (AID 1347092). Also: nearly all actives have a fitted effect of over 45% in size. The method in brief: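 Titration-based qHTS on A673 cells: MIPE compounds spanned 11 points (0.78 nM to 46 µM final), NPC compounds 8 points (0.59 nM to 46 µM final). Viability after 48 h was measured by ATP luminescence.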
Test [5] in a line: qHTS of pediatric cancer cell lines to identify multiple opportunities for drug repurposing: Primary screen for SK-N-MC cells (AID 1347093). An outline of the steps:
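Metabolically active cells were quantified by ATP-dependent luminescence (CellTiter-Glo, 15 min at room temperature) following 48 h treatment. Cells had been plated at 500-1,000 per well and settled for 5 h beforehand.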

Test [6] in a line: qHTS of pediatric cancer cell lines to identify multiple opportunities for drug repurposing: Primary screen for BT-37 cells (AID 1347094). An outline of the steps: (§2)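 Plated cells (500-1,000 per well, growth media) were allowed to settle for 5 hours, treated with compound dilutions for 48 hours, then lysed with CellTiter-Glo for 15 min at room temperature before luminescence reading.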

Test [7] can be described thus: qHTS of pediatric cancer cell lines to identify multiple opportunities for drug repurposing: Primary screen for NB-EBc1 cells (AID 1347095). An outline of the steps:
as §2

Test [8] is described as follows: qHTS of pediatric cancer cell lines to identify multiple opportunities for drug repurposing: Primary screen for U-2 OS cells (AID 1347096). Also: nearly all actives have a fitted effect of over 50% in size. An outline of the steps:
(§3)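 Viability after 48 h compound treatment at 37C, 500-1,000 cells/well, read as ATP luminescence with CellTiter-Glo. Primary screens used 11-point (MIPE, 0.78 nM-46 µM) or 8-point (NPC, 0.59 nM-46 µM) final concentrations; follow-up screens used 11-point dilutions.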

Test [9] can be described thus: qHTS of pediatric cancer cell lines to identify multiple opportunities for drug repurposing: Primary screen for Saos-2 cells (AID 1347097). Also: nearly all actives have a fitted effect of over 40% in size. The method in brief: as §2
A short description of test [10]: qHTS of pediatric cancer cell lines to identify multiple opportunities for drug repurposing: Primary screen for SK-N-SH cells (AID 1347098). Also: nearly all actives have a fitted effect of over 65% in size. The method in brief: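 Cells (500-1,000/well) rested 5 h, then received compounds for 48 h; metabolically active cells were measured by CellTiter-Glo luminescence. Final concentrations spanned up to 46 µM (MIPE, 11-point) or 0.59 nM-46 µM (NPC, 8-point) in primary screens, 11-point in follow-ups.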

A short description of test [11]: qHTS of pediatric cancer cell lines to identify multiple opportunities for drug repurposing: Primary screen for LAN-5 cells (AID 1347100). The method in brief:
as §3

Test [12] is described as follows: qHTS of pediatric cancer cell lines to identify multiple opportunities for drug repurposing: Primary screen for TC32 cells (AID 1347089). Also: nearly all actives have a fitted effect of over 60% in size. The method in brief: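 A viability screen of TC32 cells was run over 48 h, with primary MIPE doses spanning 0.78 nM–46 µM and NPC doses 0.59 nM–46 µM. ATP luminescence (CellTiter-Glo) served as the read-out.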
Test [13] in a line: qHTS of pediatric cancer cell lines to identify multiple opportunities for drug repurposing: Primary screen for NB1643 cells (AID 1347099). Also: nearly all actives have a fitted effect of over 50% in size. An outline of the steps: as §2
Test [14] can be described thus: NS1 protein of Zika virus - qHTS assay to identify small molecule inhibitors in human HEK 293 cells (AID 1347053). Also: nearly all actives have a fitted effect of over 55% in size. An outline of the steps: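 Following 20 h seeding, HEK 293 cells took compound, then 1 h later ZIKV MR766 (MOI = 0.5). Incubation ran 24 h at 37 C before TR-FRET detection of NS1; a drop in signal indicates inhibition.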
Test [15] is described as follows: qHTS of pediatric cancer cell lines to identify multiple opportunities for drug repurposing: Primary screen for DAOY cells (AID 1347090). Also: nearly all actives have a fitted effect of over 55% in size. The method in brief: as §1
Potency is read from the fitted curve at half-maximal effect.

Take `c1cc(N[C@@H]2CCNC2)nc(-c2cnc3ccc(-c4cn[nH]c4)cn23)c1`: the Potency is 23.5 µM (active) in [1]; 16.6 µM (active) in [3]; 2.96 µM (active) in test [4]; 4.69 µM (active) in test [5]; 19.3 µM (active) in test [6]; 18.7 µM (active) in [9]. The Potency in [10] was 24.1 µM (active); in test [11], 11.8 µM (active). For the same compound, the Potency entry in test [2], in test [7] and in test [8] was “inactive” each time.

As for `CN(C)CC(=O)N1CCC(c2ccc(NC(=O)c3ncc(C#N)[nH]3)c(C3=CCCCC3)c2)CC1`, the Potency in [1] is 20.9 µM (active); in [3] it was 18.7 µM (active); in test [4], 18.7 µM (active); in test [5] it was 1.66 µM (active); in test [7], 23.5 µM (active); in test [9] it was 18.7 µM (active). For the same compound, the results for the Potency in test [13] and in test [11] were 18.7 µM (active) and 16.6 µM (active), respectively. Further, the Potency result in test [2] and in test [12] was “inactive” each time.

On to `COc1ccc(S(=O)(=O)Nc2cccnc2Nc2ccc(O)cc2)cc1`, for which the Potency entry in test [1] and in [13] was “inactive” in each case. Also, the Potency in test [2] was 418 nM (active) and 920 nM (active); in [12] it was 8.29 µM (active); in [4], 0.235 µM (active); in test [5] it was 0.296 µM (active); in [6], 0.344 µM (active); in test [7] it was 0.0166 µM (active). For the same compound, the Potency in test [9] was 0.235 µM (active); in test [11] it was 0.0469 µM (active).

`CN1[C@H]2CC(OC(=O)[C@@H](CO)c3ccccc3)C[C@H]1[C@H]1O[C@H]12` (stereo partly specified): the Potency result in [1], in [14], in [12], in test [15], in test [3] and in [4] was “inactive” throughout. In addition, the Potency result in [5], in test [6], in [7], in test [8], in test [9] and in [11] was “inactive” each time.

For the compound `CC(C)C[C@@H](C=O)NC(=O)[C@H](CC(C)C)NC(=O)[C@H](CC(C)C)NC(=O)OCc1ccccc1` (Cbz-Leu-Leu-Leu-aldehyde), the Potency in [1] was 0.372 µM (active); in [2], 5.26 µM (active); in test [14], 1.66 µM (active); in test [5], 0.0833 µM (active); in test [6], 0.863 µM (active); in [7], 0.166 µM (active). Besides, the Potency in [8] was 0.935 µM (active); in test [9] it was 0.743 µM (active); in test [10] it was 0.857 µM (active); in test [13] it was 0.372 µM (active); in [11], 0.662 µM (active).

In the case of `Nc1ncn([C@@H]2O[C@H](CO)[C@@H](O)[C@@H]2O)c(=O)n1`, the Potency in [1] is 4.69 µM (active); in test [2], 11.8 µM (active); in test [3], 7.43 µM (active); in [6] it was 10.9 µM (active); in test [7], 16.6 µM (active); in test [13] it was 4.69 µM (active). Further, the Potency in test [11] is 5.26 µM (active).

For the compound `O=C(C=CC=Cc1ccc2c(c1)OCO2)N1CCCCC1`, the Potency result in [1], in test [2], in test [12], in [15], in test [3] and in [5] was “inactive” each time. In addition, the Potency result in test [6], in [7], in test [8], in [9], in [10] and in [13] was “inactive” in each case. Besides, in [11], the Potency result was “inactive”.

Consider `C=CCNC1=C2C[C@@H](C)C[C@H](OC)[C@@H](O)[C@@H](C)C=C(C)[C@H](OC(N)=O)[C@@H](OC)C=CC=C(C)C(=O)NC(=CC1=O)C2=O`, for which the Potency is 0.372 µM (active) in [1]; 3.72 µM (active) in test [2]; 1.17 µM (active) in test [12]; 0.59 µM (active) in test [3]; 1.48 µM (active) in test [4]; 1.66 µM (active) in test [5]. Also, the Potency is 0.193 µM (active) in test [6]; 1.48 µM (active) in test [7]; 1.66 µM (active) in test [9]; 2.41 µM (active) in test [10]; 1.48 µM (active) in [13]; 2.09 µM (active) in test [11].

Consider `Cn1c(Nc2ccc(C(F)(F)F)cc2)nc2cc(Oc3ccnc(-c4ncc(C(F)(F)F)[nH]4)c3)ccc21`, for which the Potency was 2.09 µM (active) in [1]; 20.9 µM (active) in test [2]; 16.5 µM (active) in test [12]; 18.7 µM (active) in test [15]; 0.662 µM (active) in test [3]; 2.35 µM (active) in test [4]. The Potency in test [5] was 0.187 µM (active); in test [6], 2.43 µM (active); in test [7] it was 14.8 µM (active); in test [8] it was 14.8 µM (active); in test [9], 2.96 µM (active); in [13] it was 11.8 µM (active). Moreover, the Potency in test [11] was 10.5 µM (active).

Take `COc1ccc(C=Cc2cc(OC)c(OC)c(OC)c2)cc1NC(=O)[C@H](N)CO`: the Potency result in test [1] and in test [10] was “inactive” throughout. Also, the Potency in test [2] was 0.0059 µM (active); in [12] it was 0.0415 µM (active); in test [15] it was 0.0093 µM (active); in [3] it was 0.001 µM (active); in test [4], 0.0093 µM (active); in test [5], 0.0118 µM (active). Also, the Potency in [6] is 0.0172 µM (active); in test [7], 0.001 µM (active); in test [9], 0.0105 µM (active); in [11], 0.0132 µM (active).
